The values below come from PubChem BioAssay.

The source made the active and inactive calls. No rule for the calls is given here.

The assay deals with Pantothenate synthetase (Mycobacterium tuberculosis (strain ATCC 25618 / H37Rv)) (UniProt P9WIL5). The assay can be described thus: Recombinant Mtb pantothenate synthetase (PanC) inhibitors, coupled enzyme, confirmatory (AID 375).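 Also: 0% = full reaction with vehicle and 100% = no enzyme background.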 As to conditions: coupled enzyme assay; at 10 µM, hits give high values.
Sequence of Pantothenate synthetase (Mycobacterium tuberculosis (strain ATCC 25618 / H37Rv)) (P9WIL5 whole entry, looked up): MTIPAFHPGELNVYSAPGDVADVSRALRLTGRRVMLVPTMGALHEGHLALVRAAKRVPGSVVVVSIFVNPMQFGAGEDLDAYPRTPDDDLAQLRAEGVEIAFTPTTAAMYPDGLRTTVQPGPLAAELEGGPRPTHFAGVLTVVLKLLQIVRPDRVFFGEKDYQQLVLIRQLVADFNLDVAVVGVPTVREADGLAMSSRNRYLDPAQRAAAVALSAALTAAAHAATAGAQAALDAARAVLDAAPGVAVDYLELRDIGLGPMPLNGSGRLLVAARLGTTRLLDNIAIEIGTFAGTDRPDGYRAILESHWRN
`O=C(C1CCN(S(=O)(=O)c2cccc3cccnc23)CC1)N1CCN(C2CCCCC2)CC1`: the inhibition was 0% (inactive). As for `C=C(CC)C(=O)c1ccc(OCC(=O)O)c(Cl)c1Cl`, the inhibition was 0% (inactive). Regarding `COc1ccc(CNc2ccc(C(=O)O)cc2)cc1`, the inhibition is 0% (inactive). `COc1ccc(N2CCN(C(c3cccs3)c3nnnn3C3CCCC3)CC2)cc1` (stereo not given): the inhibition was 6% (inactive). Under `CCN(CCO)C(=O)CC(c1ccccc1)c1cc(Br)ccc1O` (stereo not given) stands 5% (inactive); under `Cc1ccc2c(c1)NC(=O)C(CC(=O)NC1CCCCC1C)O2` (stereo not given), 11% (inactive). For `O=C(NCc1ccccc1)c1ccc(OC2CSC2)cc1`, the inhibition is 1% (inactive). As for `O=C1CCCC(O)=C1C=Nc1ccc2c(c1)oc1ccccc12`, the inhibition was 3% (inactive). Under `CCOC(=O)c1ccc(N2C(=O)CC(NC3CCN(C(=O)c4ccc(F)cc4)CC3)C2=O)cc1` (stereo not given) stands 1% (inactive); under `CCOC(=O)c1ccccc1NC1c2ccccc2C(=O)N1C1CCN(C(=O)OCC)CC1` (stereo not given), 2% (inactive). Take `CCOC(=O)C(NC(=O)c1ccc(OC)cc1)(N1CCOCC1)C(F)(F)F` (stereo not given): the inhibition is 2% (inactive). Under `O=C(Cc1ccccc1)Nc1nnc(-c2cccs2)s1` stands 0% (inactive). Turning to `COc1ccc2cc(C#N)c(NC(C)C)nc2c1`, the inhibition is 0% (inactive). In the case of `CCCn1c(NC(=O)C2COc3ccccc3O2)nc2ccccc21` (stereo not given), the inhibition is 0% (inactive). Next, `CN(C)CCCNC(=O)CCC1CCCCC1`: 6% (inactive); `C=CCn1c(SCC(=O)NC2CCCCC2)nnc1-c1sc(N)nc1C`: 7% (inactive); `CCOc1ccc(NC(=O)CC2NCCNC2=O)cc1` (stereo not given): 9% (inactive). Take `Cc1csc2nc(CSc3nc4ccccc4o3)c(Br)n12`: the inhibition is 0% (inactive). For the compound `CC(C)CCSc1nc2c(c(=O)[nH]c(=O)n2C)n1CCCc1ccccc1`, the inhibition is 0% (inactive). Consider `COc1ccc(-c2nc(C#N)c(N3CCOCC3)o2)cc1OC`, for which the inhibition is 0% (inactive). Consider `O=C(NC1CCCCCC1)c1c(F)c(F)c(F)c(F)c1F`, for which the inhibition was 4% (inactive). As to `CCCc1cc(-n2ccnc2)n2c(nc3ccccc32)c1C#N`, the inhibition is 0% (inactive). Under `COc1ccc(-c2nc(C(N)=O)c3[nH]c(=O)n(-c4cccc(Cl)c4)c3n2)cc1OC` stands 1% (inactive). With `CCOCCCNCC(=O)N1CCN(S(=O)(=O)c2ccc(C)cc2)CC1`, the inhibition was 0% (inactive). On to `O=C(COc1ccccc1)N1CCN(c2ncnc3c2cnn3-c2ccccc2)CC1`, for which the inhibition is 0% (inactive).

As for `CCOC(=O)c1ccc2[nH]c3c(c2c1)CCCCC3=O`, the inhibition was 0% (inactive). Turning to `CC1(C)NC(=O)N(CC(O)COc2cccc(F)c2)C1=O` (stereo not given), the inhibition is 0% (inactive). As for `O=C(NCc1cccnc1)c1cn(CCc2ccccc2)nn1`, the inhibition was 0% (inactive). As to `CC(C)(C)NC(=O)CSc1nnc(-c2ccccn2)n1-c1ccccc1`, the inhibition is 0% (inactive). In the case of `CCCNC(=O)NC(C(=O)OC)C12CC3CC(CC(C3)C1)C2` (stereo not given), the inhibition was 3% (inactive). On to `CCOc1cc(NC(=O)c2ccccn2)c(OCC)cc1NC(=O)CC(C)C`, for which the inhibition is 11% (inactive). Next, `CCN(CC)S(=O)(=O)c1cccc2c(N(C)C)cccc12`: 0% (inactive); `Cc1ccc2cc3cc(C(=O)N4CC(C)CC(C)C4)oc3nc2c1` (stereo not given): 3% (inactive). As to `COc1ccc(C(C)N2CC34C=CC(O3)C(C(=O)OCC(C)C)C4C2=O)cc1` (stereo not given), the inhibition is 9% (inactive). In the case of `COc1ccc(-c2nnc3ccc(SC(C(C)=O)C(C)=O)nn23)cc1OC`, the inhibition is 2% (inactive). Consider `CCc1c(C)c2c(C)nn(-c3ccccc3)c2[nH]c1=O`, for which the inhibition was 0% (inactive). For `CCC(=O)O[C@]1(C(=O)CCl)[C@@H](C)C[C@H]2[C@@H]3CCC4=CC(=O)C=C[C@]4(C)[C@@]3(F)[C@@H](O)C[C@@]21C`, the inhibition is 0% (inactive). Next, `CN1CCN(Cc2nc3c(c(=O)n(C)c(=O)n3C)n2Cc2ccccc2Cl)CC1`: 0% (inactive); `CC(=O)c1ccc(N2CCN(C(=O)c3cc(C)on3)CC2)cc1`: 0% (inactive); `Cc1ccc2nc(NC(=O)Cn3cc4c(n3)CCCCC4)sc2c1`: 0% (inactive).
